The target in test [1] is Acetylcholinesterase (Homo sapiens) (UniProt P22303). Description: Acetylcholinesterase (AChE) small molecule antagonists: colormetric cell-based qHTS assay (AID 1347395). Also: nearly all actives have a fitted effect of over 30% in size. Also: potency is read from the fitted curve at half-maximal effect. In short, it runs like this:
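Neuroblastoma line SH-SY5Y supplied the enzyme; cells were preincubated with compound for 30 min at 37 C and 5% CO2. Acetylthiocholine with DTNB was then added for 90 min at 37 C, and thiocholine was measured by colour.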
In general terms: qHTS replaces the single test concentration by a dilution series.

Test [2] shares this target. Description: Acetylcholinesterase (AChE) small molecule antagonists: enzyme-based qHTS assay (AID 1347397). Also: nearly all actives have a fitted effect of over 55% in size. Also: potency is read from the fitted curve at half-maximal effect. To be noted: Potency: AChE enzyme activity inhibition; outcome: AChE enzyme activity inhibition. In short, it runs like this: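 Tox21 library chemicals are tested in qHTS format against recombinant human AChE. The enzyme, dispensed at 50 mU/mL, sits with compound for 30 min at room temperature. A DTNB–acetylthiocholine cocktail follows, and colour is read after 10 min.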

Test [3] has the same target. The experiment in a line: Acetylcholinesterase (AChE) small molecule antagonists: fluorescence cell-based qHTS assay (AID 1347398). Also: nearly all actives have a fitted effect of over 50% in size. Also: potency is read from the fitted curve at half-maximal effect. To be noted: Potency: AChE activity; outcome: AChE activity. The procedure, abridged: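 Cellular AChE inhibition: SH-SY5Y cells treated with test chemical for 30 min at 37 C, then acetylthiocholine hydrolysis followed over 40 min at room temperature via thiocholine-reactive Thiolite Green fluorescence (490/520 nm).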

For test [4] the target is unchanged. The experiment in a line: Acetylcholinesterase (AChE) small molecule antagonists: enzyme-based qHTS assay with human liver microsomes (AID 1347399). Also: nearly all actives have a fitted effect of over 60% in size. To be noted: Potency: qHTS inhibition; outcome: qHTS inhibition. The procedure, abridged:
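Recombinant human AChE (50 mU/mL in the enzyme mix) and human liver microsomes (0.25 mg/mL final) were preincubated with compound and NADPH (0.25 mg/mL final) for 30 min at 37 C. Acetylthiocholine/DTNB was then added; thiocholine was read colorimetrically after 10 min at room temperature.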

Values joined by “and” are separate entries in the source; they are usually repeats but may differ in a detail not shown here. Equal entries are not always repeated. Inconclusive results are not listed. A structure can be active in one record and inactive in another. Active and inactive are the calls of the source. Calls follow the shape of the full dose curve.

Acetylcholinesterase (Homo sapiens), sequence (P22303 whole entry, looked up): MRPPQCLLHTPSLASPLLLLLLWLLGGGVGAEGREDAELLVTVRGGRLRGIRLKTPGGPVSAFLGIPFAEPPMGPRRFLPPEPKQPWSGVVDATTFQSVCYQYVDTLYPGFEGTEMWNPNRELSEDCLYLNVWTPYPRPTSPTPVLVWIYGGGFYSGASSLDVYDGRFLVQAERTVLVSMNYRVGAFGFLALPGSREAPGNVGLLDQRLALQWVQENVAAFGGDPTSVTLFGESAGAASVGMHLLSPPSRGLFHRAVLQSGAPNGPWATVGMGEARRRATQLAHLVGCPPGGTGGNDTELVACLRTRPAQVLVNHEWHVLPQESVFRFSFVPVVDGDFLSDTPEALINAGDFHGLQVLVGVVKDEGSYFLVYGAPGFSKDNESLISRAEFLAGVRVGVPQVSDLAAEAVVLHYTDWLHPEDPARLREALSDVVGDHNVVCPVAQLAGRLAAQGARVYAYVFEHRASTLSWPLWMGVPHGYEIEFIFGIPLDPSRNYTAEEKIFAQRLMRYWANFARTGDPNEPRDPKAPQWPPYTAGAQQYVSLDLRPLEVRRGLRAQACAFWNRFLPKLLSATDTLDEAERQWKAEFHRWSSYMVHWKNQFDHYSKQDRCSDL

On to `Cc1occc(=O)c1O`, for which the Potency result in test [1], in test [2], in test [3] and in test [4] was “inactive” each time.

As for `NCCNC(=O)c1ccc(Cl)cn1`, the Potency entry in test [1], in test [2], in test [3] and in test [4] was “inactive” each time.

Take `CC(=O)N/N=C/c1ccc([N+](=O)[O-])o1`: the Potency result in test [1], in test [2], in test [3] and in test [4] was “inactive” each time.

For `COC(=O)CC(C)CCC=C(C)C` (stereo not given), the Potency result in test [1], in test [2], in test [3] and in test [4] was “inactive” each time.

Take `COc1ccccc1C=O`: the Potency entry in test [1], in test [2], in test [3] and in test [4] was “inactive” each time.

Turning to `Cc1cc(=O)oc2cc(O)cc(O)c12`, the Potency result in test [1], in test [2], in test [3] and in test [4] was “inactive” throughout.

On to `Oc1ccc2ccccc2c1N=Nc1ccccc1`, for which the Potency entry in test [1], in test [2], in test [3] and in test [4] was “inactive” throughout.

As to `CC(C)=CCC/C(C)=C/CC/C(C)=C/CO`, the Potency result in test [1], in test [2], in test [3] and in test [4] was “inactive” each time.

Take `Cc1c(-c2cccnc2)c2ccccc2n1CCCCC(=O)O`: the Potency entry in test [1], in test [2], in test [3] and in test [4] was “inactive” each time.

Consider `O=c1n(CCO)c(=O)n(CCO)c(=O)n1CCO`, for which the Potency result in test [1], in test [2], in test [3] and in test [4] was “inactive” throughout.

As for `C=CC(=O)OCCC(=O)O`, in test [1], the Potency is 82.3 µM (active) and inactive. The Potency result in test [2], in test [3] and in test [4] was “inactive” each time.

As for `O=C(O[C@@H](C(=O)O)[C@@H](OC(=O)c1ccccc1)C(=O)O)c1ccccc1`, the Potency entry in test [1], in test [2], in test [3] and in test [4] was “inactive” in each case.

Consider `CC(C)C1=CC2=CC[C@@H]3[C@](C)(CCC[C@@]3(C)C(=O)O)[C@H]2CC1`, for which the Potency entry in test [1], in test [2], in test [3] and in test [4] was “inactive” in each case.

As to `Cc1ncc([N+](=O)[O-])n1C`, the Potency result in test [1], in test [2], in test [3] and in test [4] was “inactive” each time.

In the case of `O=S(c1cc(Cl)cc(Cl)c1O)c1cc(Cl)cc(Cl)c1O`, the Potency entry in test [1], in test [2], in test [3] and in test [4] was “inactive” in each case.

Take `CCCCCCCCCCCCCC[N+](C)(C)Cc1ccccc1`: the Potency in test [1] was 64.3 µM (active) and inactive; in test [2], 64.3 µM (active); in test [3], 36.2 µM (active) and 30.9 µM (active) and 15.8 mM (active). Moreover, the Potency entry in test [4] is “inactive”.

For the molecule `CCc1cccc(O)c1`, the Potency result in test [1], in test [2], in test [3] and in test [4] was “inactive” each time.

Consider `Cc1cc2nc3c(=O)[nH]c(=O)nc-3n(C[C@H](O)[C@H](O)[C@H](O)CO)c2cc1C`, for which the Potency in test [1] is 35.2 µM (active) and 33 µM (active). Further, the Potency result in test [2], in test [3] and in test [4] was “inactive” each time.

With `C/C=C/C=C/CCCCCCCO`, the Potency result in test [1], in test [2], in test [3] and in test [4] was “inactive” each time.

With `CCCCCc1cccc(=O)o1`, the Potency entry in test [1], in test [2], in test [3] and in test [4] was “inactive” in each case.

`O=C(NS(=O)(=O)/C=C/c1ccccc1)c1ccc(F)cc1Cl`: the Potency result in test [1], in test [2], in test [3] and in test [4] was “inactive” in each case.

Take `OCCCc1ccccc1`: the Potency result in test [1], in test [2], in test [3] and in test [4] was “inactive” each time.

Regarding `c1ccc2c(c1)-c1ccc3ccc4cccc5cc-2c1c3c45`, the Potency entry in test [1], in test [2], in test [3] and in test [4] was “inactive” throughout.

As to `CC(=O)OCC(=O)[C@@]12N=C(C)O[C@@H]1C[C@H]1[C@@H]3CCC4=CC(=O)C=C[C@]4(C)[C@H]3[C@@H](O)C[C@@]12C`, the Potency result in test [1], in test [2], in test [3] and in test [4] was “inactive” throughout.

With `Cc1cc(Nc2ccc(O)cc2)ccc1N`, the Potency result in test [1], in test [2], in test [3] and in test [4] was “inactive” throughout.

In the case of `Fc1ccc(C(c2ccc(F)cc2)N2CCNCC2)cc1`, the Potency entry in test [1], in test [2], in test [3] and in test [4] was “inactive” throughout.

Consider `NC(=O)c1ccccc1O`, for which the Potency result in test [1], in test [2], in test [3] and in test [4] was “inactive” in each case.

Regarding `NC(=O)c1cnccn1`, the Potency entry in test [1], in test [2], in test [3] and in test [4] was “inactive” each time.

Turning to `CCC(O)OCCCOC` (stereo not given), the Potency result in test [1], in test [2], in test [3] and in test [4] was “inactive” each time.

In the case of `Cc1cccc(O)c1C`, the Potency result in test [1], in test [2], in test [3] and in test [4] was “inactive” each time.

As to `NC(=O)NNC(N)=O`, the Potency entry in test [1], in test [2], in test [3] and in test [4] was “inactive” throughout.

Regarding `Cc1ccc(C(=O)O)cc1`, the Potency result in test [1], in test [2], in test [3] and in test [4] was “inactive” throughout.

Consider `CC(C)(C)C1CCCCC1O` (stereo not given), for which the Potency result in test [1], in test [2], in test [3] and in test [4] was “inactive” throughout.

Consider `CC(=O)c1ccc(C)cc1`, for which the Potency entry in test [1], in test [2], in test [3] and in test [4] was “inactive” in each case.

Turning to `C[C@@H](CN1CC(=O)NC(=O)C1)N1CC(=O)NC(=O)C1`, the Potency result in test [1], in test [2], in test [3] and in test [4] was “inactive” throughout.

On to `Cc1ccc(S(=O)(=O)NC(=O)NC2CCCC2)cc1`, for which the Potency result in test [1], in test [2], in test [3] and in test [4] was “inactive” in each case.

`CCCCCCCCO`: the Potency result in test [1], in test [2], in test [3] and in test [4] was “inactive” in each case.

With `CC1(C)[C@@H](O[C@H]2O[C@H](C(=O)O)[C@@H](O)[C@H](O)[C@H]2O[C@@H]2O[C@H](C(=O)O)[C@@H](O)[C@H](O)[C@H]2O)CC[C@]2(C)[C@H]3C(=O)C=C4[C@@H]5C[C@@](C)(C(=O)O)CC[C@]5(C)CC[C@@]4(C)[C@]3(C)CC[C@@H]12`, the Potency result in test [1], in test [2], in test [3] and in test [4] was “inactive” each time.

On to `CCCC1O[C@@H]2C[C@H]3[C@@H]4CCC5=CC(=O)C=C[C@]5(C)[C@H]4[C@@H](O)C[C@]3(C)[C@]2(C(=O)CO)O1` (stereo not given in full), for which the Potency result in test [1], in test [2], in test [3] and in test [4] was “inactive” throughout.

As to `CCC=O`, the Potency result in test [1], in test [2], in test [3] and in test [4] was “inactive” throughout.

Consider `c1ccc2c(c1)c1cccc3ccc4cccc2c4c31`, for which the Potency result in test [1], in test [2], in test [3] and in test [4] was “inactive” throughout.

Turning to `CC(=O)NCCCCCC(=O)O`, the Potency result in test [1], in test [2], in test [3] and in test [4] was “inactive” in each case.

As for `CO[C@@H]1[C@@H](OC)[C@H](C)[C@@](O)(CC(=O)O)O[C@H]1[C@H](C)[C@H]1O[C@@]2(CC[C@@](C)([C@H]3CC[C@@](C)([C@@H]4O[C@@H]([C@H]5O[C@](C)(O)[C@H](C)C[C@@H]5C)C[C@@H]4OC4C[C@H](OC)[C@@H](OC)[C@H](C)O4)O3)O2)C[C@H](O)[C@H]1C` (stereo not given in full), the Potency result in test [1], in test [2], in test [3] and in test [4] was “inactive” each time.

Take `CN1CCN(C2=Nc3cc(F)ccc3Cc3ccccc32)CC1`: the Potency entry in test [1], in test [2], in test [3] and in test [4] was “inactive” throughout.

With `CCCCC(CC)COP(=O)(OCC(CC)CCCC)OCC(CC)CCCC` (stereo not given), the Potency result in test [1], in test [2], in test [3] and in test [4] was “inactive” in each case.

Turning to `CC1CN(c2ccccc2)NC1=O` (stereo not given), the Potency entry in test [1], in test [2], in test [3] and in test [4] was “inactive” each time.

Turning to `CCCC(=O)OCCC(C)C`, the Potency entry in test [1], in test [2], in test [3] and in test [4] was “inactive” each time.

In the case of `C1CCCC1`, the Potency entry in test [1], in test [2], in test [3] and in test [4] was “inactive” each time.

As for `CC(C)(c1cc(Br)c(OCC(Br)CBr)c(Br)c1)c1cc(Br)c(OCC(Br)CBr)c(Br)c1` (stereo not given), the Potency result in test [1], in test [2], in test [3] and in test [4] was “inactive” each time.

As for `CCCCCCCCCC(=O)OCC`, the Potency entry in test [1], in test [2], in test [3] and in test [4] was “inactive” each time.

Regarding `CO[Si](CCCNCCNCCN)(OC)OC`, the Potency result in test [1], in test [2], in test [3] and in test [4] was “inactive” in each case.

On to `CCC(=O)OCCc1ccccc1`, for which the Potency result in test [1], in test [2], in test [3] and in test [4] was “inactive” throughout.

As for `C/C=C/CO`, the Potency result in test [1], in test [2], in test [3] and in test [4] was “inactive” in each case.

For the molecule `CC(C)CC(C)CC(C)CC(C)COC(=O)c1ccccc1C(=O)OCC(C)CC(C)CC(C)CC(C)C` (stereo not given), the Potency entry in test [1], in test [2], in test [3] and in test [4] was “inactive” each time.

Regarding `CC(C)N1C(=O)c2ccccc2C1=O`, the Potency entry in test [1], in test [2], in test [3] and in test [4] was “inactive” in each case.

With `CC/C=C\CCOC(=O)c1ccccc1O`, the Potency entry in test [1], in test [2], in test [3] and in test [4] was “inactive” in each case.

As to `O=NN(CCCl)C(=O)NC1CCCCC1`, the Potency entry in test [1], in test [2], in test [3] and in test [4] was “inactive” in each case.

Regarding `CC(C)c1ccc2cc(C(C)C)ccc2c1`, the Potency entry in test [1], in test [2], in test [3] and in test [4] was “inactive” throughout.

On to `Cc1nnc(NS(=O)(=O)c2ccc(N)cc2)s1`, for which the Potency result in test [1], in test [2], in test [3] and in test [4] was “inactive” each time.

Regarding `COc1cccc(CCc2ccccc2OCC(CN(C)C)OC(=O)CCC(=O)O)c1` (stereo not given), the Potency entry in test [1], in test [2], in test [3] and in test [4] was “inactive” throughout.

Source of the values: PubChem BioAssay (Tox21).
